Bioassay records deposited in PubChem by several laboratories.
Compounds with a hit are over-represented: about 2.7% of the library has one in this group of screens.
rCAG binder: binds r(CAG) RNA repeats | r(CAG) RNA repeat, TO-PRO-1 dye displacement fluorescence | inhibition, % at 3 µM | 370,000 tested, 1.3% active;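 active means inhibition above the plate cutoff, the mean of all test compounds on that plate plus 3 SD, cut at about 35% in these data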;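 further: higher means more dye released from RNA so lower well fluorescence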
MsrA act: bovine methionine sulfoxide reductase A activation; purified bovine MsrA, absorbance read-out; activation, % at 10.6 µM; 360,000 tested, 0.3% active; AID 602163; in the data active means activation above about 7.5%
NadD block: inhibitors of Staphylococcus aureus NadD; AID 602399; purified NadD enzyme, colorimetric absorbance read-out; inhibition, % at 20 µM; 360,000 tested, 0.78% active; in the data active means inhibition above about 26%
MsrA inhibitor: bovine MsrA inhibition; purified bovine MsrA, absorbance read-out; inhibition, % at 15.5 µM; 360,000 tested, 0.75% active; in the data active means inhibition above about 4.5%
Each line names hits and unclear results; the compound was inactive in the other large screens; ! = not confirmed by another sample.

CCN(CC)c1ccc(/C=N/NC(=O)OC)c(O)c1	MsrA inhibitor 7.2
CN(C)c1ccc(C=c2c3ccccc3n3c2cc(-c2ccc(Cl)cc2)[n+]3C)cc1	MsrA act 14, NadD block 39
COCOc1cccc(CN2CCC(C)(Oc3cccc(OC)c3)C2)c1 (centres undefined)	none
COc1cc2c(cc1OC)-c1cc(NC3CCCCCC3)nc(=O)n1CC2	none
CSC1=NC=C(C#N)C2=NC(c3c(Cl)cccc3Cl)NN12 (centres undefined)	none (no result: rCAG binder, MsrA inhibitor)
CCCS(=O)(=O)NC(=O)C1(C)CCN(C(=O)c2cc(C(C)(C)C)nn2C)C1 (centres undefined)	none
Cc1cc(N)ccc1N1CCCC1	NadD block 70.0 (no result: rCAG binder, MsrA inhibitor)
O=[N+]([O-])c1ccc(C=Nc2ccc(Cl)c([N+](=O)[O-])c2)s1	MsrA inhibitor 5.1
Cc1ccc2c(C)nc(/N=C(\N)NC(=O)N3c4ccccc4Sc4ccccc43)nc2c1	none
COc1cccc(OC)c1-c1nn2c(-c3cc(-c4ccccc4)n[nH]3)nnc2s1	NadD block 52.5
CC(=O)N1CCCc2ccc(NS(=O)(=O)c3ccccc3)cc21	none
COC(=O)c1ccc(N2CCN(C)CC2)c(NC(=O)c2cccs2)c1	none
COc1ccc(C2CC(=O)C3=C(C2)Nc2ccccc2N(C(C)=O)C3c2ccco2)cc1 (centres undefined)	none
CCN1CCN(Cc2ccc(NC(=O)c3ccc(C)c(NC(=O)C4=NN(c5ccccc5)C(=O)C4)c3)cc2C(F)(F)F)CC1	NadD block 40.2!
Cn1sc2ccccc2c1=O	MsrA act 7.8
Cc1cc(C)c2c(c1)NC(C(=O)O)C1CC=CC21 (centres undefined)	rCAG binder 58.5
CC1=NN(c2nc(-c3ccccc3)cs2)C(=O)C1	rCAG binder 68
CC(=O)Nc1ccc(S(=O)(=O)Nc2nccs2)cc1	none
CCCN=C1N(C)C[C@@H]2[C@@H]3C(=O)N(Cc4ccccc4)C(=O)[C@@H]3[C@](CC)(C(=O)OC)N12	none
C=CCn1c(SCC(=O)NCCCC)nc2scc(-c3ccco3)c2c1=O	NadD block 38
CCOC(=O)CCCNc1ccc([N+](=O)[O-])cc1[N+](=O)[O-]	none
O=C(Nc1ccc(Br)cc1)c1cccc(S(=O)(=O)Nc2cnc3ccccc3c2)c1	rCAG binder 79.5
O=C1N=C(N2CCN(c3ccccc3)CC2)S/C1=C\c1cn[nH]c1-c1ccccc1	NadD block 47.7
Cc1cccc(Nc2nc(N)c(C#N)c(CC#N)c2C#N)c1	MsrA inhibitor 4.6
Cc1[nH]c2ccccc2c1/C=N/Nc1ccc([N+](=O)[O-])cc1S(=O)(=O)Nc1ccc(Cl)cc1	NadD block 38
COc1ccc(Cc2c(-c3cccc(Cl)c3)nc3c(C)cc(Br)cn23)c(C)c1	none
Cc1c(CC(=O)N[C@@H](C)C(=O)O)c(=O)oc2cc3occ(-c4ccccc4)c3cc12	none
Cc1cc(N2CCN(Cc3ccccc3)CC2)n2nc(C)c(-c3ccccc3)c2n1	none
CCOC(=O)C1CCN(C(=O)Nc2ccc3nc(-c4ccco4)c(-c4ccco4)nc3c2)CC1	NadD block 66 (no result: rCAG binder, MsrA inhibitor)
COc1ccc(C2Nc3cccc4cccc(c34)N2)cc1Br	NadD block 49.2
O=C(CSc1cccc[n+]1[O-])Nc1cc2c(cc1Cl)C(=O)c1ccccc1C2=O	NadD block 34
O=c1[nH][nH]c2cc(=O)n(-c3ccc(Cl)cc3)nc12	rCAG binder 43.4
COc1ccc(N=C2S/C(=C\c3ccc(OCC(=O)O)cc3)C(=O)N2CCc2c[nH]c3ccccc23)cc1	rCAG binder 68
CCOc1cccc(C(=O)Nc2ccccc2C(=O)N2CCN(C)CC2)c1	none
O=C(/C=C/c1ccc(Br)cc1)c1ccc(NC2=NCCCS2)cc1	MsrA inhibitor 4.8
COc1cc(C2Nc3cccc4cccc(c34)N2)ccc1OC(C)=O	NadD block 46.6 (no result: rCAG binder, MsrA inhibitor)
COc1cccc(-c2cccc(-c3nc(C(=O)Nc4ccc(-c5ccccc5)cc4)cc4c3[C@H](CCO)N(S(=O)C(C)(C)C)C4)c2)c1 (some centres undefined)	NadD block 35.5 (no result: rCAG binder, MsrA inhibitor)
COCCn1c(-c2ccc(OC)cc2)nc2ccccc21	none
CCCCc1cc(=O)oc2cc(C)cc(OCC(=O)NC(Cc3ccc(Cl)cc3)C(=O)O)c12 (centres undefined)	rCAG binder 40.0
CCC(=O)N1c2ccccc2NC2=C(C(=O)CC(c3ccco3)C2)C1c1ccco1 (centres undefined)	MsrA inhibitor 4.6
CSc1nsc(/C=C/Nc2ccc(C(=O)O)cc2)c1C#N	rCAG binder 46.3
CCOc1ccc(NC(=O)c2ccc3c(SCC(=O)O)c4c(nc3c2)CCCC4)cc1	none
CCCc1nc2c(=O)n(C)c(=O)nc-2n(C)n1	none
CCC1=NN2C(=N)/C(=C\c3ccc(OCc4cc(=O)n5nc(CC)sc5n4)c(OC)c3)C(=O)N=C2S1	NadD block 43.8
O=C(CSc1nnnn1C1CC1)N1CCN(c2ccccc2F)CC1	none
O=C(Nc1ccc(S(=O)(=O)N2CCOCC2)cc1)c1ccc2c(c1)S(=O)(=O)c1ccccc1C2=O	none
O=C1CCC(C(=O)N(CCO)Cc2ccccc2)CN1CC1CCCCC1 (centres undefined)	none
NC(=O)COc1c(-c2ccco2)oc2ccccc2c1=O	MsrA inhibitor 4.6
O=C(O)CN1C(=O)/C(=C/C=C/c2ccccc2)SC1=S	none
COc1ccccc1/C=C\C=N\NC(=O)c1ccco1	none
COc1ccc2c(c1)c(=O)oc1c(C)c(OC(C)C(=O)N[C@@H](Cc3c[nH]c4ccc(O)cc34)C(=O)O)ccc12 (some centres undefined)	rCAG binder 68.6
COc1ccc(/C(O)=C2/C(=O)C(=O)N(CCCN(C)C)C2c2cccc(Cl)c2)cc1OC (centres undefined)	MsrA inhibitor 9.6
CC(C)c1ccc(N(CC(=O)NCCSC(C)(C)C)S(C)(=O)=O)cc1	none
Cc1ccc(C)c(OCCSc2nnc(-c3cccnc3)n2N)c1	none
O=C1N=c2ccccc2=C1c1sc(NS(=O)(=O)Cc2ccccc2)nc1O	none
CCc1ccc(/C=C2/SC(=S)N(CCC(=O)Nc3ccc(C(=O)O)cc3)C2=O)cc1	NadD block 39.8
Cc1cccc(NS(=O)(=O)c2c(C)[nH]c(C)c2C(=O)N2CCCC2)c1	none
CC1=C(C(=O)N(C(C)C)C(C)C)CC(CC(=O)NC2CCCCC2)C(=O)N1Cc1ccc(C(C)(C)C)cc1 (centres undefined)	none
COc1ccc(/C=N/NC(=O)c2nc(-c3ccccc3)n(-c3ccccc3)n2)c(O)c1	NadD block 41.4
Cc1cc(C)c2nc(-c3ccccn3)cc(C(=O)Nc3ccc(S(=O)(=O)Nc4onc(C)c4C)cc3)c2c1	NadD block 40.9 (no result: rCAG binder, MsrA inhibitor)
NC1=NC2(CS1)CSC(N)=N2	none (no result: MsrA act, NadD block)
CCCCCCSc1ccc([C@H]2N[C@@](C)(C(=O)OC)[C@H]3C(=O)N(C)C(=O)[C@@H]23)cc1	MsrA act 8.4
CCN(CC)C(=O)C1=C(C)N(Cc2ccc(C(C)(C)C)cc2)C(=O)C(CC(=O)NCC2CCCCC2)C1 (centres undefined)	none
Cc1ccc(C(=O)NCCCNC(=O)c2ccc(Cl)cc2)cn1	none
O=C1N=C(N2CCC(Cc3ccccc3)CC2)S/C1=C/c1cn[nH]c1-c1ccccc1	NadD block 41.2
CC(=O)Nc1ccc(NC(=O)C(=O)N/N=C/c2cccnc2)cc1	none
CCOc1ccc(/C(CCC(=O)O)=N/NC(=S)NCCc2ccccc2)cc1	rCAG binder 35.8
